According to PubChem BioAssay AID1159580 (chemical genetic matrix, 2015):
Several values for one entry are separate records, joined by “and”; a condition that tells them apart may be missing. Equal entries are not always repeated. Screen size: about 5,500 compounds; about 2,000 (36%) were called active. Another 18% or so got no clear call; they are omitted. Rule as the data show it: active = normalized growth mostly below about 0.91 (no sharp cut-off); inconclusive = no clear call, values can overlap the other calls; inactive = mostly above about 0.92. This is one part of the list.

Experiment: chemical genetic growth profiling, strain panel (AID 1159580);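 also: tested at 20 µM; growth read once vehicle control cultures reached saturation at 30 °C; 1 = growth at the plate median or of vehicle wells; lower values mean less growth of the strain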
Details: S. cerevisiae deletion strains, growth OD
[1] = locus YCL061C, strain MRC1, hits give low values
[2] = locus YDL101C, strain DUN1, hits give low values
[3] = locus YHR030C, strain SLT2, hits give low values

Measured: normalized growth

COC(=O)C1=COC(C)C2CN3CCC4(C(=O)Nc5ccccc54)C3CC12 (centres undefined)
inactive: locus YAL021C, strain ccr4, hits give low values 1.02 and 1.01 | locus YAL026C, strain drs2, hits give low values 1.02 | locus YAL030W, strain snc1, hits give low values 1.01 | locus YBL061C, strain skt5, hits give low values 1.04 and 1.02 and 1.03 | locus YBR009C, strain hhf1, hits give low values 1.04 and 1.01 and 1.02 | locus YBR023C, strain chs3, hits give low values 1.02 and 1.01 | locus YBR171W, strain sec66, hits give low values 1.03 and 1.02 | locus YBR231C, strain swc5, hits give low values 1.02 | locus YBR279W, strain paf1, hits give low values 1.02 and 1.01 | locus YCL011C, strain gbp2, hits give low values 1.02 and 1.01 | locus YCL016C, strain dcc1, hits give low values 1.01 | [1] 1.02 and 1.01 | locus YCL069W, strain vba3, hits give low values 1.02 and 1.01 | locus YCR088W, strain abp1, hits give low values 1.02 and 1.01 | locus YDL005C, strain med2, hits give low values 1.02 and 1.01 | locus YDL040C, strain nat1, hits give low values 1.02 | locus YDR001C, strain nth1, hits give low values 1.02 and 1.01 | locus YDR069C, strain doa4, hits give low values 1.02 and 1.04 | locus YDR137W, strain rgp1, hits give low values 0.988 and 0.962 and 0.914 | locus YDR159W, strain sac3, hits give low values 1.05 and 1.02 and 1.03 | locus YDR195W, strain ref2 0.992 and 0.996 and 1.01 | locus YDR297W, strain sur2, hits give low values 1.02 | locus YDR334W, strain swr1, hits give low values 1.02 and 1.01 | locus YDR335W, strain msn5, hits give low values 1.03 and 1.02 | locus YDR392W, strain spt3, hits give low values 1.04 and 1.02 | locus YEL003W, strain gim4, hits give low values 1.03 and 1.02 | locus YEL037C, strain rad23, hits give low values 1.01 and 1.02 | locus YEL061C, strain CIN8 (second series), hits give low values 1.02 and 1.01 | locus YER015W, strain faa2, hits give low values 1.02 | locus YER016W, strain bim1, hits give low values 1.01 and 1.02 | locus YER111C, strain swi4, hits give low values 1.03 and 1.02 and 1.04 | locus YER155C, strain BEM2 (second series), hits give low values 1.03 and 1.02 and 1.04 | locus YFR010W, strain ubp6, hits give low values 1.02 | locus YGL167C, strain pmr1, hits give low values 1.03 and 1.01 and 1.02 | locus YGL173C, strain kem1, hits give low values 1.04 and 1.02 and 1.03 | locus YGL227W, strain vid30, hits give low values 1.03 and 1.01 and 1.02 | locus YGL240W, strain doc1, hits give low values 1.02 | locus YGL253W, strain hxk2, hits give low values 1.02 and 1.01 | locus YHR013C, strain ard1, hits give low values 1.03 and 1.01 and 1.02 | locus YHR027C, strain rpn1, hits give low values 1.02 and 1.01 | locus YHR142W, strain chs7, hits give low values 1.02 and 1.01 | locus YJL092W, strain hpr5, hits give low values 1.03 and 1.01 and 1.02 | locus YJL095W, strain BCK1 (second series), hits give low values 1.01 and 1.02 | locus YJL115W, strain asf1, hits give low values 1.02 and 1.01 | locus YJL129C, strain trk1, hits give low values 1.03 and 1.02 | locus YJL154C, strain vps35, hits give low values 1.02 and 1.01 | locus YJL164C, strain tpk1, hits give low values 1.02 and 1.03 | locus YJL166W, strain qcr8, hits give low values 1.03 and 1.01 and 1.02 | locus YJL187C, strain SWE1, hits give low values 1.02 and 1.01 | locus YKL160W, strain elf1, hits give low values 1.02 | locus YKR026C, strain gcn3, hits give low values 1.02 and 1.03 | locus YKR091W, strain srl3, hits give low values 1.02 and 1.03 | locus YLL001W, strain dnm1, hits give low values 1.03 and 1.02 | locus YLL026W, hits give low values 1.01 and 1.02 | locus YLL041C, strain sdh2, hits give low values 1.02 and 1.01 | locus YLR027C, strain aat2, hits give low values 1.03 and 1.01 | locus YLR221C, strain rsa3, hits give low values 1.02 and 1.01 | locus YLR258W, strain gsy2, hits give low values 1.02 | locus YLR262C, strain YPT6 (second series), hits give low values 1.02 and 1.01 and 0.938 | locus YLR320W, strain mms22, hits give low values 1.04 and 1.03 | locus YLR342W, strain FKS1, hits give low values 1.02 | locus YLR357W, strain rsc2, hits give low values 1.02 and 0.996 and 1.03 | locus YLR370C, strain arc18, hits give low values 1.03 and 1 and 1.01 | locus YLR384C, strain iki3, hits give low values 1.02 and 1.01 | locus YML120C, strain ndi1, hits give low values 1.04 and 1.02 and 1.03 | locus YMR058W, strain fet3, hits give low values 1.02 | locus YMR125W, strain sto1, hits give low values 1.02 and 1.04 | locus YMR129W, hits give low values 1.02 and 1.01 | locus YMR205C, strain PFK2, hits give low values 1.03 and 1.02 | locus YMR231W, strain pep5, hits give low values 1 and 1.01 | locus YNL071W, strain lat1, hits give low values 1.02 and 1.01 | locus YNL209W, strain ssb2, hits give low values 1.02 and 1.01 | locus YNL248C, strain rpa49, hits give low values 1.02 and 1.01 | locus YNL322C, strain KRE1 (second series), hits give low values 1.01 and 1.02 | locus YNR049C, strain mso1, hits give low values 1.02 and 1.01 and 1.03 | locus YOR001W, strain rrp6, hits give low values 1.03 and 1.02 | locus YOR070C, strain gyp1, hits give low values 1.02 and 1.01 | locus YOR080W, strain dia2, hits give low values 1.03 and 1.02 | locus YOR083W, strain WHI5, hits give low values 1.02 and 1.01 | locus YOR106W, strain vam3, hits give low values 1.02 | locus YOR265W, strain rbl2, hits give low values 1.01 and 1.02 | locus YOR270C, strain vph1, hits give low values 1.02 and 1.04 and 1.03 | locus YOR290C, strain snf2, hits give low values 1.02 | locus YPL051W, strain arl3, hits give low values 1.01 | locus YPL078C, strain atp4, hits give low values 1.02 | locus YPL106C, strain sse1, hits give low values 0.998 and 1 and 1.02 | locus YPL240C, strain hsp82, hits give low values 1 and 1.02

Nc1ncnc(SCc2ccc(Cl)cc2)n1
inactive: locus YAL013W, strain DEP1, hits give low values 0.984 | locus YBR229C, strain ROT2, hits give low values 1.01 | [1] 1.02 | [2] 0.988 | locus YDR150W, strain NUM1, hits give low values 1.04 | locus YEL061C, strain CIN8, hits give low values 0.968 | locus YGR078C, strain PAC10, hits give low values 1 | [3] 1.08 | locus YHR087W, strain rtc3, hits give low values 1 | locus YJR043C, strain POL32, hits give low values 0.999 | locus YJR075W, strain HOC1, hits give low values 1.01 | locus YLR039C, strain RIC1, hits give low values 0.835 | locus YLR058C, strain SHM2 (second series), hits give low values 0.999 | locus YLR085C, strain ARP6, hits give low values 0.994 | locus YLR262C, strain YPT6, hits give low values 0.988 | locus YML094W, strain GIM5, hits give low values 0.992 | locus YMR219W, strain ESC1, hits give low values 0.996 | locus YMR263W, strain SAP30, hits give low values 0.989 | locus YMR307W, strain GAS1, hits give low values 0.995 | locus YNL153C, strain GIM3, hits give low values 1.01 | locus YNL298W, strain CLA4 (second series), hits give low values 0.98 | locus YNL322C, strain KRE1, hits give low values 0.987 | locus YNR030W, strain Alg12, hits give low values 1.02 | locus YPL055C, strain LGE1, hits give low values 1.01 | locus YPL241C, strain CIN2, hits give low values 0.993 | locus YPR135W, strain CTF4, hits give low values 1.14

Clc1ccc(CSc2nccn2-c2cc(Cl)ccc2Cl)cc1
active: [3] 0.69
inactive: locus YAR019C, strain CDC15, hits give low values 0.969 | locus YBL105C, strain PKC1, hits give low values 0.964 | locus YBR135W, strain CKS1, hits give low values 0.96 | locus YBR136W, strain MEC1, hits give low values 0.951 | locus YBR160W, strain CDC28, hits give low values 0.963 | locus YDL017W, strain CDC7, hits give low values 0.969 | locus YDL028C, strain MPS1, hits give low values 0.949 | [2] 0.97 | locus YDL108W, strain KIN28, hits give low values 0.937 | locus YDL132W, strain cdc53, hits give low values 0.978 | locus YDL214C, strain PRR2, hits give low values 0.888 | locus YDR052C, strain DBF4, hits give low values 0.962 | locus YDR054C, strain cdc34, hits give low values 0.946 | locus YDR226W, strain ADK1, hits give low values 0.954 | locus YDR477W, strain SNF1, hits give low values 0.888 | locus YER123W, strain YCK3, hits give low values 0.784 | locus YER133W, strain GLC7, hits give low values 0.884 | locus YFL009W, strain cdc4, hits give low values 0.951 | locus YFL029C, strain CAK1, hits give low values 0.965 | locus YFR003C, strain YPI1, hits give low values 0.958 | locus YFR019W, strain FAB1, hits give low values 0.909 | locus YFR028C, strain CDC14, hits give low values 0.961 | locus YGR040W, strain KSS1, hits give low values 0.872 | locus YGR052W, strain FMP48, hits give low values 0.946 | locus YGR092W, strain DBF2, hits give low values 0.801 | locus YHR079C, strain IRE1, hits give low values 0.88 | locus YHR082C, strain KSP1, hits give low values 0.951 | locus YHR205W, strain SCH9, hits give low values 0.893 | locus YIL147C, strain SLN1, hits give low values 0.953 | locus YJL095W, strain BCK1, hits give low values 0.886 | locus YJL128C, strain PBS2, hits give low values 0.987 | locus YJL157C, strain FAR1, hits give low values 0.867 | locus YJR016C, strain ILV3, hits give low values 0.963 | locus YJR066W, strain TOR1 (second series), hits give low values 0.829 | locus YJR066W, strain TOR1, hits give low values 0.948 | locus YKL048C, strain ELM1, hits give low values 0.927 | locus YKL067W, strain YNK1, hits give low values 0.894 | locus YKL101W, strain HSL1, hits give low values 0.887 | locus YKL193C, strain SDS22, hits give low values 0.961 | locus YKL203C, strain TOR2, hits give low values 0.915 | locus YLR113W, strain HOG1, hits give low values 0.884 | locus YLR133W, strain CKI1, hits give low values 0.886 | locus YLR403W, strain SFP1, hits give low values 0.832 | locus YML070W, strain DAK1, hits give low values 0.872 | locus YMR001C, strain CDC5, hits give low values 0.964 | locus YMR205C, strain PFK2 (second series), hits give low values 0.879 | locus YMR277W, strain FCP1, hits give low values 0.958 | locus YNL006W, strain LST8, hits give low values 0.961 | locus YNL020C, strain ARK1, hits give low values 0.859 | locus YNL161W, strain CBK1, hits give low values 0.964 | locus YNL183C, strain NPR1, hits give low values 0.909 | locus YNL207W, strain RIO2, hits give low values 0.965 | locus YNL222W, strain SSU72, hits give low values 0.961 | locus YNL307C, strain MCK1 (second series), hits give low values 0.879 | locus YOL078W, strain AVO1, hits give low values 0.962 | locus YOL136C, strain PFK27, hits give low values 0.872 | locus YOR061W, strain CKA2, hits give low values 0.817 | locus YOR119C, strain RIO1, hits give low values 0.856 | locus YOR231W, strain MKK1, hits give low values 0.868 | locus YOR329C, strain SCD5, hits give low values 0.967 | locus YPL031C, strain PHO85, hits give low values 0.866 | locus YPL153C, strain RAD53, hits give low values 0.847 | locus YPL204W, strain HRR25, hits give low values 0.86 | locus YPL209C, strain IPL1, hits give low values 0.96 | locus YPL256C, strain CLN2, hits give low values 0.977 | locus YPR025C, strain CCL1, hits give low values 0.964 | locus YPR106W, strain ISR1, hits give low values 0.978 | locus YPR111W, strain DBF20, hits give low values 0.976 | strain NNK1, hits give low values 0.974 | strain TSCII, hits give low values 0.962
